Source: PubChem BioAssay AID1986 (Sanford-Burnham Center for Chemical Genomics, 2009)
Among all 290,000 compounds or so, about 890 (0.31%) were called active. Cut-off read from the data, not from the text of the source: active = inhibition mostly above about 52% (no sharp cut-off); inactive = mostly below about 76%. Many of the other results were omitted from the sample, so actives are more common in it than they were.

Assay: inhibitors of HIV fusion peptide binding, primary screen, biochemical, uHTS, fluorescence dequenching (AID 1986)
Conditions: cell-free peptide binding, 30 min, stronger effect = higher value
[1] = measured here: repeat confirmation average inhibition, at 18.6 µM

N#C/C(=C/c1ccc(-c2ccc(Br)cc2)o1)C(=O)NC1CCCCC1
inhibition (at 20 µM): 3.7% (inactive)

Cc1ccc(S(=O)(=O)Cc2cn3cccnc3n2)cc1
inhibition (at 20 µM): -2.2% (inactive)

O=C(Nc1ccc(Cl)cc1F)C1CCN(S(=O)(=O)c2cccnc2)CC1
inhibition (at 20 µM): -1.9% (inactive)

COC(=O)c1ccc(N2NC(=O)/C(=C/c3ccc(-c4ccc(Cl)c(C(=O)O)c4)o3)C2=O)cc1
inhibition (at 20 µM): 54.7% (active)

Cc1ccc(/C=[N+](/C)[O-])cc1
inhibition (at 20 µM): -1.3% (inactive)

Cc1ccc(CNC(=O)C2CCN(C(=O)c3cccc(Cl)c3)CC2)cc1
inhibition (at 20 µM): 1.1% (inactive)

COc1ccccc1/C=C/C=N/n1c(-c2ccncc2)n[nH]c1=S
inhibition (at 20 µM): 1.2% (inactive)

CN(C)/C=c1\sc2c(C#N)cc(C(=O)c3ccc(Br)cc3)n2c1=O
inhibition (at 20 µM): 3.8% (inactive)

COc1ccc(-c2cc(CCCC(=O)N3CCN(c4ccc(OC)cc4)CC3)no2)cc1
inhibition (at 20 µM): -1.3% (inactive)

CCN(CC)Cc1c(O)ccc2c(=O)c(-c3ccccc3)coc12
inhibition (at 20 µM): -1.9% (inactive)

CCc1cccc(NC(=O)CCS(=O)(=O)c2cc3c(cc2C)NC(=O)CO3)c1
inhibition (at 20 µM): 0.8% (inactive)

COc1cc(/C=N/N=C2/NC(=O)C(CC(=O)O)S2)ccc1OCc1cccc(Cl)c1 (centres undefined)
inhibition (at 20 µM): 47.1% (inactive)

CC(C)CNC(=O)c1cccc(NC(=O)CCc2ccccc2)c1
inhibition (at 20 µM): 0.2% (inactive)

COc1cc(/C=C2/SC(=O)N(Cc3ccccc3)C2=O)ccc1OCc1ccncc1
inhibition (at 20 µM): -4.2% (inactive)

O=C(OCCN1C(=O)c2cccc3c(N4CCOCC4)ccc(c23)C1=O)c1cc(Cl)cc(Cl)c1
inhibition (at 20 µM): 88.8% (active)

CCOc1ccccc1N1CC(C(=O)Nc2ccccc2N2CCOCC2)CC1=O (centres undefined)
inhibition (at 20 µM): -1.3% (inactive)

CCN1CCN(Cc2c(O)ccc3c2O/C(=C\c2ccccc2)C3=O)CC1
inhibition (at 20 µM): 67.8% (inactive)
inhibition [1]: 22.1%

Oc1[nH]c2ccc(Br)cc2c1N=Nc1ccc(F)cc1
inhibition (at 20 µM): 164% (inactive)

O=C(O)c1cccc(NC(=S)N/N=C/c2ccccc2OCc2ccc(Br)cc2)c1
inhibition (at 20 µM): 65.6% (active)

O=c1cc2c(=O)oc3cc(O)c(O)oc3c2c(O)c1O
inhibition (at 20 µM): 44.6% (inactive)

O=S(=O)(NCCC1CC1(Cl)Cl)c1ccccc1 (centres undefined)
inhibition (at 20 µM): -2% (inactive)

Cc1cccc(N=Nc2c(O)[nH]c3ccc(Br)cc23)c1
inhibition (at 20 µM): 13.9% (inactive)

C=CCN1C(=O)/C(=C/c2ccc(N(C)C)cc2)S/C1=N\c1nnc(CC)s1
inhibition (at 20 µM): 61.5% (active)

CC1=CC2=NC(=O)/C(=C\c3cc(C)n(-c4cccc(Cl)c4)c3C)C(=N)N2O1
inhibition (at 20 µM): 0.2% (inactive)

COC(=O)Cn1c(=NC(=O)c2ccc(S(=O)(=O)N3CCc4ccccc4C3)cc2)sc2cc(OC)ccc21
inhibition (at 20 µM): -1.3% (inactive)

CCCCOc1ccc(-c2cc(C(F)(F)F)c(C#N)c(SCC(=O)O)n2)cc1
inhibition (at 20 µM): 79.3% (active)

CN(C)c1ccc(/C=N/N(CCC#N)C2=NS(=O)(=O)c3ccccc32)cc1
inhibition (at 20 µM): 69.3% (active)
inhibition [1]: 64.2%

C#CCOCCOCCOCCNc1nc(N2CCN(C(=O)[C@H]([C@@H](C)CC)n3cc([C@@H](N)CC(C)C)nn3)CC2)nc(N2CCN(C(=O)[C@H](CCCCN)n3cc([C@@H](N)CO)nn3)CC2)n1
inhibition (at 20 µM): -1.1% (inactive)

Nc1nnc(CC(=O)N/N=C\c2cc([N+](=O)[O-])ccc2O)s1
inhibition (at 20 µM): 15.7% (inactive)

CS(=O)(=O)C1=NSC2=NC(=O)/C(=C\c3cccn3-c3ccccc3Cl)C(=N)N21
inhibition (at 20 µM): 78.5% (active)

O=C1CCC/C(=N/NC(=O)c2sc3ccccc3c2Cl)C1
inhibition (at 20 µM): 81.5% (inactive)
inhibition [1]: 39.7%

Cc1ccc(NC(=O)CN2C(=O)S/C(=C/c3ccc(-c4cc(C(=O)O)ccc4C)o3)C2=O)cc1C
inhibition (at 20 µM): 63.2% (inactive)
inhibition [1]: 35.6%

COc1ccc(CC(=O)Nc2cc(C)c3c(=O)oc4ccccc4c3n2)cc1
inhibition (at 20 µM): -0.2% (inactive)

Nc1ccc2nc(SCc3ccc([N+](=O)[O-])cc3)sc2c1
inhibition (at 20 µM): 1.8% (inactive)

COc1ccc2sc(/C=C/c3ccccc3O)[n+](C)c2c1
inhibition (at 20 µM): 69.1% (active)
inhibition [1]: 88.7%

COc1ccc(NC(=O)C23CC4CC(C2)CC(n2cnc(Br)n2)(C4)C3)c(OC)c1
inhibition (at 20 µM): -1.5% (inactive)

CCS(=O)(=O)C1=NSC2=NC(=O)/C(=C\c3ccc(OC(=O)c4ccco4)c(OC)c3)C(=N)N21
inhibition (at 20 µM): 20.4% (inactive)

Cc1ccc(C)c(NC(=O)CSc2nnc(C3CCCCC3)o2)c1
inhibition (at 20 µM): -1.1% (inactive)

COC(=O)[C@H](Cc1ccccc1)NC(=O)N1Cc2ccccc2C[C@H]1C(=O)OC
inhibition (at 20 µM): 1.3% (inactive)

COC(=O)c1sc2ncn(N)c(=O)c2c1C
inhibition (at 20 µM): -0.5% (inactive)

COC/C=C/C1=CC2=CC(=O)C(C)(OC(=O)C3CCCC3)C(=O)C2=CO1 (centres undefined)
inhibition (at 20 µM): 35.3% (inactive)

CCN1CCc2c(sc(NC(=S)NC(=O)c3ccccc3)c2C#N)C1
inhibition (at 20 µM): 26.3% (inactive)

CCOC(=O)c1cccc(NC(=O)CCn2nc(C)c(S(=O)(=O)N3CCCCC3)c2C)c1
inhibition (at 20 µM): -0.9% (inactive)

O=C(N/N=C/c1sc2ccccc2c1O)c1ccccc1
inhibition (at 20 µM): 95% (active)

O=C(CCS(=O)(=O)c1ccc2c(c1)NC(=O)CO2)NCCc1ccc(Cl)cc1
inhibition (at 20 µM): 0.2% (inactive)

O=C(O[C@@H]1OC2COC(=O)c3cc(O)c(O)c(O)c3-c3c(cc(O)c(O)c3O)C(=O)O[C@@H]([C@H]1O)[C@@H]2O)c1cc(O)c(O)c(O)c1
inhibition (at 20 µM): 31.6% (inactive)

C[C@H](NC(=O)C1CCN(S(=O)(=O)c2ccccc2)CC1)C(=O)NCc1cccc(Cl)c1
inhibition (at 20 µM): -1.4% (inactive)

CC(C)CNS(=O)(=O)c1cc(C(=O)N2CCOCC2)c(Cl)cc1Cl
inhibition (at 20 µM): 1.1% (inactive)

O=C(CCCN1C(=O)/C(=C\c2ccco2)SC1=S)Nc1ccc2ccccc2c1
inhibition (at 20 µM): 65.1% (inactive)
inhibition [1]: 3%

CCOc1cc(N2CCOCC2)c(OCC)cc1NC(=O)COC(=O)c1cc2ccccc2cc1O
inhibition (at 20 µM): -0.9% (inactive)

Cn1nc(C(F)(F)F)cc1-c1ccc(/C=C(\C#N)C(=O)c2cccc(C(F)(F)F)c2)s1
inhibition (at 20 µM): 55.2% (active)

Cc1nn(-c2ccccc2)c(Cl)c1/C=C1\SC(=S)N(CCCCCC(=O)O)C1=O
inhibition (at 20 µM): 33% (inactive)

Cc1nc(NC2CCCCC2)c2nnn(Cc3ccccc3Cl)c2n1
inhibition (at 20 µM): 0.5% (inactive)

CCCCC/S(CC1CC1(Cl)Cl)=N\S(=O)(=O)c1ccc(C)cc1 (centres undefined)
inhibition (at 20 µM): 0.9% (inactive)

COc1ccc2c(Cl)c(C(=O)N/N=C3\CCCC(=O)C3)sc2c1
inhibition (at 20 µM): 77.7% (active)

Cc1ccc(NC(=O)c2cc([N+](=O)[O-])ccc2NCc2cccnc2)cc1
inhibition (at 20 µM): -0.6% (inactive)

CCCCCCn1ccc(=N)cc1
inhibition (at 20 µM): -2% (inactive)

O=C(CCN1C(=O)/C(=C/c2ccc(Cl)cc2)SC1=S)Nc1cccc(C(=O)O)c1
inhibition (at 20 µM): 62.4% (inactive)
inhibition [1]: 2.3%

COc1ccc(N=C2S/C(=C\c3ccc(N4CCOCC4)o3)C(=O)N2CCc2c[nH]c3ccccc23)cc1
inhibition (at 20 µM): 14.3% (inactive)

CCOc1ccc(NC(=O)CSc2ncn[nH]2)c([N+](=O)[O-])c1
inhibition (at 20 µM): 0.8% (inactive)

CCOC(=O)c1sc(N/N=C/c2cc(Br)c(O)c(OC)c2)nc1C
inhibition (at 20 µM): 13.2% (inactive)

O=[N+]([O-])c1ccccc1OCCCNCc1ccccc1
inhibition (at 20 µM): 1.6% (inactive)

CCCOC(=O)C1C2C=CC3(CN(c4cccc(Cl)c4)C(=O)C13)O2 (centres undefined)
inhibition (at 20 µM): 0.8% (inactive)

O=C1NN(c2ccccc2)C(=O)/C1=C\c1ccc(-c2cc([N+](=O)[O-])ccc2O)o1
inhibition (at 20 µM): 53.6% (inactive)
inhibition [1]: 15%

CCOC(=O)c1cc2c(=O)n3cccc(C)c3nc2n(Cc2ccccc2Cl)c1=N
inhibition (at 20 µM): -3.9% (inactive)

Cn1c(SCC(=O)Nc2ccc3c(c2)OCCO3)nnc1C1CC1
inhibition (at 20 µM): 0.2% (inactive)

O=C1Nc2ccccc2OC1CC(=O)N1CCCC1 (centres undefined)
inhibition (at 20 µM): -2.7% (inactive)

CN(C)c1nc(N)c([N+](=O)[O-])c(NCc2ccccc2)n1
inhibition (at 20 µM): -1.3% (inactive)

CCOc1ccc(N2C(=O)C3Sc4[nH]c(=O)sc4C(c4ccc(OC)c(OC)c4)C3C2=O)cc1 (centres undefined)
inhibition (at 20 µM): 15.2% (inactive)

O=C1/C(=C\c2ccco2)SC(=S)N1c1ccc(O)cc1
inhibition (at 20 µM): 57.7% (inactive)
inhibition [1]: -2%

N#CC1CC(c2ccc([N+](=O)[O-])cc2)=NN1c1ccc([N+](=O)[O-])cc1 (centres undefined)
inhibition (at 20 µM): 83.7% (active)

CCCN(CCC)S(=O)(=O)c1ccc(C(=O)OCCN2C(=O)c3cccc4c(N5CCOCC5)ccc(c34)C2=O)cc1
inhibition (at 20 µM): 63.4% (active)

N#Cc1ccc2ccn(CC(=O)NCc3ccccc3)c2c1
inhibition (at 20 µM): -1.6% (inactive)

O=C(C[n+]1cccc2ccccc21)c1ccccc1
inhibition (at 20 µM): 11.8% (inactive)

COc1ccc(S(=O)(=O)/N=C2/NC(=O)/C(=C\c3ccco3)S2)cc1
inhibition (at 20 µM): 60.8% (active)

CN(C)[C@@H]1C(=O)C(C(=O)NCN2CCCC2)=C(O)[C@@]2(O)C(=O)C3=C(O)c4c(O)cccc4[C@@](C)(O)C3CC12 (some centres undefined)
inhibition (at 20 µM): 55.1% (active)

C#CCOc1c(Br)cc(/C=C2/C(=O)ON=C2C)cc1OCC
inhibition (at 20 µM): 4.2% (inactive)

COc1ccc(OC)c(-c2oc3ccccc3c(=O)c2O)c1
inhibition (at 20 µM): -0.8% (inactive)

Cc1cccc(NC(=O)CC2Nc3cccc4cccc(c34)NC2=O)c1 (centres undefined)
inhibition (at 20 µM): -5.8% (inactive)

CC12C=CC(=O)C=C1CCC1C3CCC(O)(C(=O)CO)C3(C)CC3OC312 (centres undefined)
inhibition (at 20 µM): -0.7% (inactive)

CCC(C)NC(=O)C1CCC(CNS(=O)(=O)c2ccccc2)CC1 (centres undefined)
inhibition (at 20 µM): -0.4% (inactive)

COc1cc(/C=C2/SC(=Nc3ccc(O)cc3)NC2=O)cc(OC)c1O
inhibition (at 20 µM): -2.4% (inactive)

O=C(O)c1ccc(-n2c(/C=C/c3cccc([N+](=O)[O-])c3)nc3ccccc3c2=O)cc1
inhibition (at 20 µM): 1.4% (inactive)

COc1ccc2c(c1OC)C[N+]1([O-])CCc3cc4c(cc3C1C2)OCO4 (centres undefined)
inhibition (at 20 µM): -1.5% (inactive)

O=S(=O)(c1ccccc1)N1CCN(c2nnc(-c3ccccc3)c3ccccc23)CC1
inhibition (at 20 µM): 0% (inactive)

COc1ccc([C@@H]2[C@H]3CN(C(C)=O)CC=C3C(C#N)=C(N)C2(C#N)C#N)c2ccccc12
inhibition (at 20 µM): -3.1% (inactive)

N#C/C(=C\c1ccc(N2CCOCC2)o1)C(=O)NCC1CCCO1 (centres undefined)
inhibition (at 20 µM): 118% (active)
inhibition [1]: 68%

CC(C)(C)OC(=O)N1CCC(c2cc(=O)n3[nH]c(-c4ccc(Cl)cc4)cc3n2)CC1
inhibition (at 20 µM): -1.3% (inactive)

CCCCOc1ccc(Cc2n[nH]c(=S)n2N)cc1
inhibition (at 20 µM): -3.5% (inactive)

Nc1c(C(=O)N/N=C/c2ccccc2Cl)oc2nc(-c3ccccc3)cc(-c3ccco3)c12
inhibition (at 20 µM): 51.3% (active)
inhibition [1]: 69.2%

Cc1cccc2cc(C(c3nnnn3Cc3ccc4c(c3)OCO4)N3CCCC3)c(=O)[nH]c12 (centres undefined)
inhibition (at 20 µM): -1.7% (inactive)

O=C1S/C(=C/c2ccccc2)C(=O)N1CC(O)Cn1c2ccccc2c2ccccc21 (centres undefined)
inhibition (at 20 µM): -0.1% (inactive)

O=C(O)CN1C(=O)/C(=C\C(Br)=C\c2ccccc2)SC1=S
inhibition (at 20 µM): 62.6% (active)

Cc1ccc(S(=O)(=O)NC(=O)c2ccc(Br)o2)c(C)c1
inhibition (at 20 µM): -0.8% (inactive)

COc1ccc(C(=O)N/N=C/c2sc3ccccc3c2O)cc1
inhibition (at 20 µM): 34.9% (inactive)

O=C(O)c1cccc(-n2c(O)c(C=C3N=c4ccccc4=N3)sc2=S)c1
inhibition (at 20 µM): 32.8% (inactive)

COc1cc2ccccc2cc1C(=O)NC(=S)Nc1cccc(C(=O)O)c1
inhibition (at 20 µM): 58.8% (active)

Cc1ccc(O)c(N=Cc2cc(Cc3ccccc3)cc([N+](=O)[O-])c2O)c1
inhibition (at 20 µM): 58% (inactive)
inhibition [1]: 14.2%

CCN(CC)S(=O)(=O)c1ccc(C(=O)OCCN2C(=O)c3cccc4c(N5CCOCC5)ccc(c34)C2=O)cc1
inhibition (at 20 µM): 150% (inactive)

O=C(NCc1cc([N+](=O)[O-])ccc1O)c1cccc(NS(=O)(=O)c2ccccc2)c1
inhibition (at 20 µM): 4% (inactive)

COc1cccc(N=C2NC(=O)/C(=C/c3cc([N+](=O)[O-])ccc3O)S2)c1
inhibition (at 20 µM): 64.2% (inactive)
inhibition [1]: 33%
